# The campaign covered roughly 5,500 compounds. About 2,000 (36%) were called active. Another 18% or so got no clear call; they are omitted. This is one part of the list. A number with no mark means an inactive call. No stated cut-off is given here; in the data, active means normalized growth mostly below about 0.91 (no sharp cut-off); inconclusive means no clear call, values can overlap the other calls; inactive means mostly above about 0.92.
# Experiment: chemical genetic growth profiling, strain panel (AID 1159580);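 further: tested at 20 µM; growth read once vehicle control cultures reached saturation at 30 °C; 1 = growth at the plate median or of vehicle wells; lower values mean less growth of the strain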
# Settings: S. cerevisiae deletion strains, growth OD
structure (smiles),measurement,setting,value
CCC(C)c1ccccc1NC(=O)c1cc2cccc([N+](=O)[O-])c2[nH]1 (stereo unspecified),normalized growth,"locus YAR019C, strain CDC15, hits give low values",0.932
same,normalized growth,"locus YBL105C, strain PKC1, hits give low values",0.914
same,normalized growth,"locus YBR135W, strain CKS1, hits give low values",0.912
same,normalized growth,"locus YBR136W, strain MEC1, hits give low values",0.923
same,normalized growth,"locus YBR160W, strain CDC28, hits give low values",0.924
same,normalized growth,"locus YDL017W, strain CDC7, hits give low values",0.928
same,normalized growth,"locus YDL028C, strain MPS1, hits give low values",0.92
same,normalized growth,"locus YDL101C, strain DUN1, hits give low values",0.949
same,normalized growth,"locus YDL108W, strain KIN28, hits give low values",0.921
same,normalized growth,"locus YDL132W, strain cdc53, hits give low values",0.896
same,normalized growth,"locus YDL214C, strain PRR2, hits give low values",0.904
same,normalized growth,"locus YDR052C, strain DBF4, hits give low values",0.965
same,normalized growth,"locus YDR054C, strain cdc34, hits give low values",0.957
same,normalized growth,"locus YDR226W, strain ADK1, hits give low values",0.936
same,normalized growth,"locus YDR477W, strain SNF1, hits give low values",0.792
same,normalized growth,"locus YER123W, strain YCK3, hits give low values",0.851
same,normalized growth,"locus YER133W, strain GLC7, hits give low values",0.893
same,normalized growth,"locus YFL009W, strain cdc4, hits give low values",0.906
same,normalized growth,"locus YFL029C, strain CAK1, hits give low values",0.925
same,normalized growth,"locus YFR003C, strain YPI1, hits give low values",0.93
same,normalized growth,"locus YFR019W, strain FAB1, hits give low values",0.978
same,normalized growth,"locus YFR028C, strain CDC14, hits give low values",0.967
same,normalized growth,"locus YGR040W, strain KSS1, hits give low values",0.826
same,normalized growth,"locus YGR052W, strain FMP48, hits give low values",0.867
same,normalized growth,"locus YGR092W, strain DBF2, hits give low values",0.7
same,normalized growth,"locus YHR030C, strain SLT2, hits give low values",0.543 (active)
same,normalized growth,"locus YHR079C, strain IRE1, hits give low values",0.219 (active)
same,normalized growth,"locus YHR082C, strain KSP1, hits give low values",0.905
same,normalized growth,"locus YHR205W, strain SCH9, hits give low values",0.964
same,normalized growth,"locus YIL147C, strain SLN1, hits give low values",0.916
same,normalized growth,"locus YJL095W, strain BCK1, hits give low values",0.266 (active)
same,normalized growth,"locus YJL128C, strain PBS2, hits give low values",0.994
same,normalized growth,"locus YJL157C, strain FAR1, hits give low values",0.884
same,normalized growth,"locus YJR016C, strain ILV3, hits give low values",0.911
same,normalized growth,"locus YJR066W, strain TOR1 (second series), hits give low values",0.905
same,normalized growth,"locus YJR066W, strain TOR1, hits give low values",0.767
same,normalized growth,"locus YKL048C, strain ELM1, hits give low values",0.912
same,normalized growth,"locus YKL067W, strain YNK1, hits give low values",0.897
same,normalized growth,"locus YKL101W, strain HSL1, hits give low values",0.83
same,normalized growth,"locus YKL193C, strain SDS22, hits give low values",0.92
same,normalized growth,"locus YKL203C, strain TOR2, hits give low values",0.783
same,normalized growth,"locus YLR113W, strain HOG1, hits give low values",0.656 (active)
same,normalized growth,"locus YLR133W, strain CKI1, hits give low values",0.902
same,normalized growth,"locus YLR403W, strain SFP1, hits give low values",0.859
same,normalized growth,"locus YML070W, strain DAK1, hits give low values",0.846
same,normalized growth,"locus YMR001C, strain CDC5, hits give low values",0.917
same,normalized growth,"locus YMR205C, strain PFK2 (second series), hits give low values",0.894
same,normalized growth,"locus YMR277W, strain FCP1, hits give low values",0.921
same,normalized growth,"locus YNL006W, strain LST8, hits give low values",0.915
same,normalized growth,"locus YNL020C, strain ARK1, hits give low values",0.905
same,normalized growth,"locus YNL161W, strain CBK1, hits give low values",0.924
same,normalized growth,"locus YNL183C, strain NPR1, hits give low values",0.774
same,normalized growth,"locus YNL207W, strain RIO2, hits give low values",0.905
same,normalized growth,"locus YNL222W, strain SSU72, hits give low values",0.917
same,normalized growth,"locus YNL307C, strain MCK1 (second series), hits give low values",0.826
same,normalized growth,"locus YOL078W, strain AVO1, hits give low values",0.924
same,normalized growth,"locus YOL136C, strain PFK27, hits give low values",0.869
same,normalized growth,"locus YOR061W, strain CKA2, hits give low values",0.818
same,normalized growth,"locus YOR119C, strain RIO1, hits give low values",0.805
same,normalized growth,"locus YOR231W, strain MKK1, hits give low values",0.631
same,normalized growth,"locus YOR329C, strain SCD5, hits give low values",0.917
same,normalized growth,"locus YPL031C, strain PHO85, hits give low values",0.832
same,normalized growth,"locus YPL153C, strain RAD53, hits give low values",0.723
same,normalized growth,"locus YPL204W, strain HRR25, hits give low values",0.834
same,normalized growth,"locus YPL209C, strain IPL1, hits give low values",0.921
same,normalized growth,"locus YPL256C, strain CLN2, hits give low values",0.785 (active)
same,normalized growth,"locus YPR025C, strain CCL1, hits give low values",0.919
same,normalized growth,"locus YPR106W, strain ISR1, hits give low values",0.958
same,normalized growth,"locus YPR111W, strain DBF20, hits give low values",0.99
same,normalized growth,"strain NNK1, hits give low values",0.945
same,normalized growth,"strain TSCII, hits give low values",0.911
